# Compound activity from PubChem.
# An excerpt weighted towards active compounds, which were near 3.5% of everything screened.
# MITF primary – inhibitors of human MITF; O75030; AlphaScreen MITF homodimerization, bead proximity signal; inhibition, % at 2.6 µM; actives 0.91% (n = 650,000); AID 1259374; in the data active = inhibition above about 50%;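 also: 0% = vehicle wells with protein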
# TEAD-YAP block – TEAD-YAP interaction inhibition; HEK-TIYL cells, TEAD-Gal4/YAP UAS-luciferase luminescence; inhibition, % at 9.12 µM; actives 1.4% (n = 640,000); AID 1259422; in the data active = inhibition above about 32%;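 also: 0% = median of test compound wells and 100% = reference inhibitor wells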
# FBW7 activator – human FBW7 E3 ligase activation, primary screen. AlphaScreen FBW7–phospho-cyclin E peptide binding, activator screen. normalized activity (activation), % at 26.1 µM. actives 0.13% (n = 650,000); in the data active = normalized activity above about 1.9%;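 also: purified mutant Fbw7 with reduced substrate affinity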
# GPR151 activ – activates the human receptor GPR151; PathHunter beta-arrestin GPR151 cells, luminescence; activation, % at 11.2 µM; Q8TDV0; actives 1% (n = 650,000); in the data active = activation above about 4.9%;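 also: 0% = median of compound wells and 100% = cells with positive control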
# Target sequence (Q8TDV0 whole entry, looked up): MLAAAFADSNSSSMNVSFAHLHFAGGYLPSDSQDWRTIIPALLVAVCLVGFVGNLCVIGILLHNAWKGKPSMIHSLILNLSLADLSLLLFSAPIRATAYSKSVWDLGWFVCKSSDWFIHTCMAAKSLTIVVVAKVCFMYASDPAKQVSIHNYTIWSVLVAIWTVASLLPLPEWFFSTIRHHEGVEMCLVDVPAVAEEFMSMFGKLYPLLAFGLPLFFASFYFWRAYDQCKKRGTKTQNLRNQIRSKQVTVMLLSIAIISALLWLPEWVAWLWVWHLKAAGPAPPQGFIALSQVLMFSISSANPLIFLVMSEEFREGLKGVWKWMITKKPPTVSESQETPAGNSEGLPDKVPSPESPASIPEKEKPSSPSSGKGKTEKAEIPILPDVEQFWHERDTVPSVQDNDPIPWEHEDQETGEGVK
# MITF inh conf – human MITF inhibition, confirmation | shares compounds with MITF primary | AlphaScreen MITF homodimerization, biotin/His-MITF beads | inhibition, % at 2.6 µM | actives 16% (n = 4,700) | AID 1259372;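 active = inhibition above a cutoff derived from the DMSO control wells, cut at about 28% in these data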;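 also: 0% = MITF dimer wells with DMSO only; inhibitors lower the bead chemiluminescence by keeping MITF from dimerizing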
# AS interf DR – optically interferes with AlphaScreen signal in dose response; shares compounds with MITF primary; AlphaScreen optical interference counterscreen, cell-free; IC50, µM; actives 6% (n = 480); AID 1259373; call rule not given here
# AS interf ctr – AlphaScreen optical interference, counter-screen. shares compounds with MITF primary. LysRS AlphaScreen counterscreen, signal interference, triplicate. inhibition, % at 2.6 µM. actives 7.6% (n = 4,700). AID 1259376;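 active = inhibition above a cutoff derived from the DMSO control wells, cut at about 30% in these data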
# * marks the source's active call; other numbers are inactive results; . = no result given.
SMILES,MITF primary,TEAD-YAP block,FBW7 activator,GPR151 activ,MITF inh conf,AS interf ctr,others
COc1ccc(CN2CCN(C3CCCCC3)CC2)cc1OCc1ccccc1,61.9*,12.3,-0.1,-0.8,-2.6,-4.3,
c1ccc(NCc2nn3cc(-c4ccccc4)c4c3n2CCCC4)cc1,5.7,-5.4,-0.2,-1.1,.,.,
C1=CCC(CN2CCN(Cc3ccc4c(c3)OCO4)CC2)CC1 (stereo unspecified),66.0*,-2.4,0.6,0.0,6.6,19.2,
COc1ccccc1N1CCN(C(c2cccs2)C(C)NC(C)=O)CC1 (stereo unspecified),3.5,-6.3,0.1,1.5,.,.,
O=c1cc(-c2ccccn2)[nH][nH]1,114.0*,-50.4,-0.6,-3.2,109.6*,100.6*,
Cc1ccc(C(C)(C)C)c(OCCOCCn2cncn2)c1,77.9*,9.2,0.1,1.1,-0.5,4.7,
COc1ccc(Cc2nc3c4cnn(-c5ccc(C)cc5)c4ncn3n2)cc1OC,-8.8,-2.9,0.1,-0.1,.,.,
COc1ccc(C(C)(C)C)cc1NC(=O)CSc1nc(C)cs1,-3.6,1.9,0.2,-0.7,.,.,
CC(=O)c1ccc(OCCn2cnc3c(N)ncnc32)cc1,19.3,-28.4,-0.1,-1.1,.,.,
Cc1ccc2nc(NC(=O)c3cccc(N4C(=O)CCC4=O)c3)sc2c1,-7.8,14.6,-0.1,-0.6,.,.,
CCCCc1c(C)c(C#N)c2nc3ccccc3n2c1N1CCC(C)CC1,53.3*,-3.5,-0.2,-0.5,12.7,-7.0,
CSc1ccccc1NC(=O)c1cnn2c(C(F)(F)F)cc(-c3cccs3)nc12,74.6*,3.1,0.8,-0.8,9.0,-0.5,
O=C(Cc1ccccc1)N1CCC(N2CCN(c3ccccc3)CC2)CC1,55.1*,4.6,0.1,1.2,-1.8,3.4,
C/C=C/c1ccc(OCCOCCN2CCCC(C)C2)c(OC)c1 (stereo unspecified),52.9*,4.9,-0.3,-0.7,3.6,-1.2,
CC(=O)Nc1ccnn1C1CCN(Cc2cccc(OC3CCCC3)c2)CC1,56.3*,3.5,0.4,-2.0,2.7,14.8,
Cc1cc(=O)n(C)c(=O)n1CCCCCCN1CCOCC1,55.2*,1.5,-0.2,0.2,1.5,3.9,
CC1CCN(C(CNCC(O)COc2ccccc2)c2cccs2)CC1 (stereo unspecified),69.7*,-1.5,-0.3,-0.4,-20.1,4.3,
O=C(COc1ccc2ccccc2c1)NNC(=O)c1ccc(Cl)cc1,4.1,-3.6,-0.1,0.3,.,.,
CCC1CCCCN1CCCNC(=O)Cn1cc2c(n1)CCC(C)C2 (stereo unspecified),-9.4,-1.8,-0.1,0.1,.,.,
CN1CCN(CC(=O)c2c(-c3ccccc3)n(C)c3ccccc23)CC1,57.4*,-11.2,-0.2,-0.4,-7.4,3.6,
CCOc1cc(CN2CCN(Cc3ccncc3)CC2)ccc1OC,73.3*,-2.8,-0.2,1.4,7.0,13.8,
CCN(CC)CC(O)CNCc1ccc(Cl)cc1 (stereo unspecified),53.8*,-7.3,0.0,1.9,13.2,17.4,
Cc1oc(-c2ccc(Cl)cc2)nc1CN1CCC(C(=O)N2CCN(C)CC2)CC1,1.5,-14.1,-0.1,-1.5,.,.,
CCCC(=O)Nc1nn2c(CCC)nnc2s1,-0.1,-3.7,0.0,-0.1,.,.,
Cc1cnc(Nc2ccc(-n3ccnc3)cc2)nc1Nc1ccccc1,52.2*,37.5*,-0.1,2.4,-12.7,-0.9,
SMILES,MITF primary,TEAD-YAP block,FBW7 activator,GPR151 activ,MITF inh conf,AS interf ctr,others
COc1ccc(CN2CCN(Cc3ccccn3)CC2)cc1Br,68.5*,2.6,0.0,-0.3,5.9,17.6,
C=CCc1cc(C)ccc1OCCCN1CCCC1,54.8*,12.7,0.0,-0.5,0.1,8.6,
Cc1[nH]c(=O)[nH]c1C(=O)CCCCC(=O)OCC(=O)Nc1ccccc1C#N,112.9*,15.3,-1.1,-0.3,98.5*,75.8*,
O=C(CN1CCN(CC(=O)c2ccco2)CC1)Nc1ccccc1F,66.4*,-10.1,-0.4,0.7,9.4,13.6,
Cn1c(=O)cc(N2CCCC2)n(Cc2cccc(C(F)(F)F)c2)c1=O,67.9*,5.5,0.0,0.8,12.1,18.0,
N#Cc1c(C#N)c(N)n(N)c1N,93.8*,-2.2,-0.8,0.9,94.7*,73.0*,
OCCN1CCN(Cc2ccc(O)cc2)CC1,86.3*,-3.1,-0.1,0.1,4.4,11.4,
OCc1cccc(-c2cnc3ccc(NCc4cccs4)nn23)c1,12.4,-1.4,-0.1,-0.9,.,.,
CN(Cc1ccco1)C(=O)C(=O)Nc1ccc2nc3n(c(=O)c2c1)CCCCC3,-3.4,-7.0,-0.2,-0.8,.,.,
O=C(c1ccncc1)N1CCN(Cc2ccc3c(c2)OCO3)CC1,86.6*,-5.6,0.8,-0.9,-0.6,1.2,
O=C(Nc1noc2ccccc12)c1cccc(F)c1,-4.2,-17.3,0.0,-4.1,.,.,
O=C(NNC(=S)NC1CCCCC1)C(=O)NNC(=S)NC1CCCCC1,62.2*,-2.0,-0.5,-0.5,7.9,-11.4,
Cc1ccc(-c2csc(=S)n2CC(=O)N2CCCCC2)cc1,-0.4,-18.2,0.2,-0.3,.,.,
